Results reported in the supplement of paper PMC10849652.
About 7,900 targets were measured; listed, in parts, are those with a hit and a random draw of the rest. About 0.6% of all pairs of compound and target were hits.

Columns and labels:
Experiment in all cases: log2 fold change, soluble protein after heating vs DMSO (PISA); higher = thermal stabilisation; K562 cells, 10 uM, 30 min; active = over 0.2 and 3.5 SD of the protein, either way, in both replicates (recomputed)
erlotinib = compound: C#Cc1cccc(Nc2ncnc3cc(OCCOC)c(OCCOC)cc23)c1 [erlotinib]
In short: (§1)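 For each measurement, 10 μM compound was applied for 30 min to K562 cells at 2×10^6 cells/mL. Aliquots were heated for 3 min across 48°C-58°C, pooled, and extracted in PBS with 0.5% NP-40 at 4°C; the supernatant after 21,000xg for 90 min was soluble protein. This was quantified by TMTpro 16plex LC-MS/MS with channel sums equalised, and thermal stability was reported relative to control samples from duplicates, on a log2 fold-change scale.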

[1] = compound: C/C(=N\NC(=O)C1=CC(=CC=C1)S(=O)(=O)N2CCOCC2)/C3=C(C=CC(=C3)Cl)O
In short: as §1

[2] = compound: C1=CC(=C(C=C1Cl)C2=NC3=NC=CN=C3C(=N2)NC4=CC=NC=C4)F
In short: as §1

[3] = compound: C1=CC(=CC=C1C2=NC3=C(N2)C=C(C=C3)C(=O)N)OC4=CC=C(C=C4)Cl
In short: as §1

[4] = compound: C1=CC2=C(C=CC(=C2)/C=C\3/C(=O)NC(=NCC4=CC=CS4)S3)N=C1
In short: as §1

[5] = compound: C1=CC2=NC=CN=C2C=C1/C=C/3\C(=O)NC(=O)S3
In short: as §1

[6] = compound: C1=CC=C(C=C1)C2=NC(=C(N2)C3=CC=NC=C3)C4=CC(=C(C=C4)Cl)O
In short: as §1

[7] = compound: C1=CC=C2C(=C1)C3=NNC4=CC=CC(=C43)C2=O
In short: as §1

[8] = compound: C1CCN(C1)C(=O)NC2=CC=CC(=C2)NC3=NC=C(C(=N3)NCCC4=CN=CN4)Br
In short: as §1

[9] = compound: C1CN(CCC1(CC2=CC=C(C=C2)Cl)N)C3=NC=NC4=C3C=CN4
In short: as §1

IRAK-1-4 Inhibitor I = compound: C1COCCN1CCN2C3=CC=CC=C3N=C2NC(=O)C4=CC(=CC=C4)[N+](=O)[O-] [IRAK-1-4 Inhibitor I]
In short: as §1

ibrutinib = compound: C=CC(=O)N1CCC[C@@H](n2nc(-c3ccc(Oc4ccccc4)cc3)c3c(N)ncnc32)C1 [ibrutinib]
In short: as §1

[10] = compound: CC(=O)c1cnc2ccc(-c3cc(Cl)c(O)c(Cl)c3)nc2c1N[C@H]1CC[C@H](CN(C)C)CC1
In short: as §1

ralimetinib = compound: CC(C)(C)Cn1c(N)nc2ccc(-c3[nH]c(C(C)(C)C)nc3-c3ccc(F)cc3)nc21 [ralimetinib]
In short: as §1

[11] = compound: CC(C)(O)CC(=O)NCCn1ccc2ncnc(Nc3ccc(Oc4cccc(C(F)(F)F)c4)c(Cl)c3)c21
In short: as §1

[12] = compound: CC(C)C1=C2N=C(C=C(N2N=C1)NCC3=CC=CC=C3)NCCCCCCN
In short: as §1

[13] = compound: CC(C)C[C@@H](C=O)NC(=O)[C@H](CC(C)C)NC(=O)[C@H](CC(C)C)NC(=O)OCc1ccccc1
In short: as §1

pinometostat = compound: CC(C)N(C[C@H]1O[C@@H](n2cnc3c(N)ncnc32)[C@H](O)[C@@H]1O)[C@H]1C[C@@H](CCc2nc3cc(C(C)(C)C)ccc3[nH]2)C1 [pinometostat]
In short: as §1

[14] = compound: CC1=C(C(CC(=O)N1)C2=CC=C(C=C2)C(F)(F)F)C(=O)NC3=C(C=C4C(=C3)C=NN4)F
In short: as §1

[15] = compound: CC1=C(C2=C(C=C1)C(=O)C3=CC=CC=C3N2CCCN)C
In short: as §1

Measured: log2 fold change

CD53 (UniProt P19397)
Chain of UniProt P19397 (P19397 whole entry, looked up): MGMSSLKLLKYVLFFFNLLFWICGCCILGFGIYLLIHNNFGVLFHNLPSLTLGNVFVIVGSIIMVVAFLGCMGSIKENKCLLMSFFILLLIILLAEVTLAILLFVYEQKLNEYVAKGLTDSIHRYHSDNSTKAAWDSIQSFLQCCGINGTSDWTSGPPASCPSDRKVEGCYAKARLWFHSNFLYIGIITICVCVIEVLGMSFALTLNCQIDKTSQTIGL
inactive: erlotinib 0.041 | [1] 0.028 | [2] 0.059 | [3] -0.006 | [4] 0.064 | [5] 0.01 | [6] -0.221 | [7] -0.086 | [8] -0.001 | [9] -0.007 | IRAK-1-4 Inhibitor I 0.097 | ibrutinib 0.033 | [10] -0.026 | ralimetinib -0.24 | [11] -0.021 | [12] 0.229 | [13] 0.051 | pinometostat -0.014 | [14] -0.004 | [15] 0.105

CHCHD4 isoform 2 (UniProt Q8N4Q1)
Chain of UniProt Q8N4Q1 (Q8N4Q1 whole entry, looked up): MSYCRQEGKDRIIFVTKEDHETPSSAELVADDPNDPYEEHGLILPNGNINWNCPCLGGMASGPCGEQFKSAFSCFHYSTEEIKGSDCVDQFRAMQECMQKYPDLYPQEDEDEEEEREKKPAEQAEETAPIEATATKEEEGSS
inactive: erlotinib -0.071 | [1] 0.102 | [2] -0.045 | [3] -0.036 | [4] -0.067 | [5] 0.012 | [6] -0.022 | [7] 0.053 | [8] -0.678 | [9] 0.177 | IRAK-1-4 Inhibitor I 0.056 | ibrutinib 0.003 | [10] 0.096 | ralimetinib -0.003 | [11] 0.002 | [12] 0.075 | [13] 0.03 | pinometostat -0.024 | [14] -0.011 | [15] -0.18

CSTF3 (UniProt Q12996)
Chain of UniProt Q12996 (Q12996 whole entry, looked up): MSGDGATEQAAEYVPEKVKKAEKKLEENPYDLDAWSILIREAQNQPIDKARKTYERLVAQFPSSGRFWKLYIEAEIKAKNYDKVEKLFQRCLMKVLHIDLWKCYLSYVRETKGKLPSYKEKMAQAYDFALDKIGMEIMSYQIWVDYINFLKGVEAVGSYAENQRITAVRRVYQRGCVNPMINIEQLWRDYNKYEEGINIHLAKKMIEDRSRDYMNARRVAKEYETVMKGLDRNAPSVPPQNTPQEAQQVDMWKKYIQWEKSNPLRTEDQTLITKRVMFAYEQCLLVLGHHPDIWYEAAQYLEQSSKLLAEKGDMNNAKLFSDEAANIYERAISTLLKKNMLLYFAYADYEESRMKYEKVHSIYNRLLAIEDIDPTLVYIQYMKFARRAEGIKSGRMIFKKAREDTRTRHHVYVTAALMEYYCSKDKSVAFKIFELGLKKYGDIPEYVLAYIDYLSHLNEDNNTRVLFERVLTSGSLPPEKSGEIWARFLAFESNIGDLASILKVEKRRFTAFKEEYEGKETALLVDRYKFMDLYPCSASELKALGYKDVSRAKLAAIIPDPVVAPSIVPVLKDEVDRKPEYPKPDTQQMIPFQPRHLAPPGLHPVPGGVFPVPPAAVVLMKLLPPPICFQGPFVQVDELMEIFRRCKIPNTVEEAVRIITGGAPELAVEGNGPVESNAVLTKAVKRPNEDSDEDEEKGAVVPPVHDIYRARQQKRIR
active: [15] 0.262
inactive: erlotinib -0.038 | [1] 0.012 | [2] -0.003 | [3] 0.015 | [4] 0.014 | [5] 0.077 | [6] -0.032 | [7] 0.035 | [8] 0.027 | [9] -0.027 | IRAK-1-4 Inhibitor I 0.087 | ibrutinib 0 | [10] 0.019 | ralimetinib -0.052 | [11] -0.026 | [12] 0.132 | [13] -0.012 | pinometostat 0.021 | [14] -0.018

COPS8 (UniProt Q99627)
Chain of UniProt Q99627 (Q99627 whole entry, looked up): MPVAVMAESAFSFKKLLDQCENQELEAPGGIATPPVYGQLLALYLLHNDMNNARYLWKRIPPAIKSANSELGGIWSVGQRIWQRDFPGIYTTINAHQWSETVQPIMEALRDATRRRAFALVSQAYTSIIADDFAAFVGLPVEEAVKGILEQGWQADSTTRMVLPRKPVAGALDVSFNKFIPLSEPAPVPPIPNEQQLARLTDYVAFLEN
inactive: erlotinib 0.033 | [1] 0.032 | [2] -0.005 | [3] -0.002 | [4] 0.081 | [5] 0.008 | [6] 0.012 | [7] -0.042 | [8] -0.04 | [9] 0.015 | IRAK-1-4 Inhibitor I -0.006 | ibrutinib 0.039 | [10] -0.011 | ralimetinib -0.042 | [11] 0.031 | [12] 0.043 | [13] 0.027 | pinometostat -0.021 | [14] -0.006 | [15] 0.13

CD55 isoform 7 (UniProt P08174)
Chain of UniProt P08174 (P08174 whole entry, looked up): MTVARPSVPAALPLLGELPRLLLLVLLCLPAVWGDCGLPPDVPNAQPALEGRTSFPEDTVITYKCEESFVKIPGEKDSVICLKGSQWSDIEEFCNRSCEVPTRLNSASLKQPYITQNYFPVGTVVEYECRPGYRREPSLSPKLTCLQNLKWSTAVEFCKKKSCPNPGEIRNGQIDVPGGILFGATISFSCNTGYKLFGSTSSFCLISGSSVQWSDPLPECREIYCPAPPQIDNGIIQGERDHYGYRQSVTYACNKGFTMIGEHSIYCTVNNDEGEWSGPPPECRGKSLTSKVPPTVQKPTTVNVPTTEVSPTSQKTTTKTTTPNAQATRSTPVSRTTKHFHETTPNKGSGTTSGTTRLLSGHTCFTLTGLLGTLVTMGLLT
inactive: erlotinib -0.065 | [1] -0.002 | [2] -0.031 | [3] 0.036 | [4] -0.121 | [5] -0.015 | [6] 0.011 | [7] -0.062 | [8] -0.079 | [9] 0.008 | IRAK-1-4 Inhibitor I -0.043 | ibrutinib 0.071 | [10] -0.008 | ralimetinib 0.016 | [11] 0.037 | [12] 0.155 | [13] -0.012 | pinometostat 0.019 | [14] 0.02 | [15] -0.054

CDC26 (UniProt Q8NHZ8)
Chain of UniProt Q8NHZ8 (Q8NHZ8 whole entry, looked up): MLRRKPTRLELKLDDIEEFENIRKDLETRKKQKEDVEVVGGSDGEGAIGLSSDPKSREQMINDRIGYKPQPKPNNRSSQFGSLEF
active: [4] -0.542
inactive: erlotinib -0.096 | [1] 0.16 | [2] -0.046 | [3] 0.034 | [5] 0.025 | [6] 0.355 | [7] 0.037 | [8] -0.137 | [9] -0.022 | IRAK-1-4 Inhibitor I -0.014 | ibrutinib -0.003 | [10] 0.099 | ralimetinib 0.188 | [11] 0.007 | [12] -0.01 | [13] -0.04 | pinometostat -0.128 | [14] 0.005 | [15] 0.049

C9orf72 (UniProt Q96LT7)
Chain of UniProt Q96LT7 (Q96LT7 whole entry, looked up): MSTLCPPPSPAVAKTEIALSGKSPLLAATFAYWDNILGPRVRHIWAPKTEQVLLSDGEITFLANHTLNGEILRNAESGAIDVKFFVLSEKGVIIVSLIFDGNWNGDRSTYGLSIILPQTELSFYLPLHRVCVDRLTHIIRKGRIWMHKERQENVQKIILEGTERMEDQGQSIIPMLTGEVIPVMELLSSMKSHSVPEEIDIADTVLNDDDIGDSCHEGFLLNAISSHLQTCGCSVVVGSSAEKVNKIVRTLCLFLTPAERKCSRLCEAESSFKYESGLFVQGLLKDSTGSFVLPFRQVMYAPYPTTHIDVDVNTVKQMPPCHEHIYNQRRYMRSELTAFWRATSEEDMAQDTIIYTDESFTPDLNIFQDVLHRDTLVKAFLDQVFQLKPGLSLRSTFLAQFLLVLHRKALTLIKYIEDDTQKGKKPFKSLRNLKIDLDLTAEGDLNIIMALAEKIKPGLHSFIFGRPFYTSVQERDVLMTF
inactive: erlotinib 0.095 | [1] 0.021 | [2] 0.02 | [3] -0.012 | [4] -0.068 | [5] -0.068 | [6] -0.086 | [7] -0.057 | [8] -0.205 | [9] 0.211 | IRAK-1-4 Inhibitor I 0.016 | ibrutinib 0.022 | [10] -0.001 | ralimetinib 0.035 | [11] -0.051 | [12] 0.029 | [13] -0.019 | pinometostat 0.135 | [14] -0.095 | [15] 0.048

CHP1 (UniProt Q99653)
Chain of UniProt Q99653 (Q99653 whole entry, looked up): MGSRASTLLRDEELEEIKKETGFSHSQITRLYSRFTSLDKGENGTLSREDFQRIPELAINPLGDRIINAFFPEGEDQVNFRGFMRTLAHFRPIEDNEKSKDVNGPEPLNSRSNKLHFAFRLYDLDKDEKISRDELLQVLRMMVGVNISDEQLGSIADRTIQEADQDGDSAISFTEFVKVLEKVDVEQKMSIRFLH
active: [6] 0.287
inactive: erlotinib -0.022 | [1] 0.024 | [2] 0.097 | [3] 0.012 | [4] -0.056 | [5] 0.008 | [7] 0.006 | [8] -0.07 | [9] 0.091 | IRAK-1-4 Inhibitor I 0.091 | ibrutinib -0.024 | [10] 0.001 | ralimetinib 0.145 | [11] -0.017 | [12] 0.017 | [13] -0.061 | pinometostat -0.02 | [14] -0.017 | [15] -0.047
